Each structure is given as a SMILES string.

In this experiment the test system is HepG2. Kind of experiment: GSK_TCMDC: Percent inhibition of human HepG2 cell line. Test compounds present at 10uM. The class given is functional.
In the case of `CCc1cc(NCc2ccncc2)nc(Nc2ccc(F)cc2)n1`, the Inhibition (commonly how much of the control response was suppressed) turned out to be 8%.

In turn, `N=C(NCCCCCCCCNC(=N)Nc1ccc(Cl)cc1)Nc1ccc(Cl)cc1` gave an Inhibition of 10%.

Compound `CCN(CC)c1ccc(C(c2ccc(N(CC)CC)cc2)c2ccc([N+](=O)[O-])cc2)cc1` registered an Inhibition of 20%.

In turn, `Cc1ccnc(NC(=O)c2cc(-c3cccc([N+](=O)[O-])c3)nc3onc(C)c23)c1` yielded an Inhibition of 5%.

Consider `O=C(NCCc1ccc(O)cc1)n1c2ccccc2c2ccccc21`, for which the Inhibition turned out to be 3%.

As to `COc1cccc(C23NC(=Nc4nc5ccccc5[nH]4)NC2(c2cccc(OC)c2)NC(=Nc2nc4ccccc4[nH]2)N3)c1` (centres undefined), the Inhibition turned out to be 0%.

In turn, `COc1ccc2nc3cc(Cl)ccc3c(NCCCO)c2c1` showed an Inhibition of 32%.

For `COc1cc2nc(NCCc3ccccc3)nc(NCCc3ccccc3)c2cc1OC`, the Inhibition is on record as 99%.

`CCCc1c(Cl)cc(CNCCCNc2nc3ccncc3[nH]2)cc1Cl` returned an Inhibition of 23%.

For `CC[C@H](NC(=O)c1c(CCCN2CCN(c3ccccc3)CC2)c(-c2ccccc2)nc2cc(O)ccc12)c1ccccc1`, the Inhibition is 12%.

For `CN1CCN(CCc2ccc3nc(-c4csc(Cc5cc(Cl)ccc5OCc5ccccc5)n4)[nH]c3c2)CC1`, the Inhibition is listed as 30%.

On to `Cc1ccc2[nH]c(C)cc(=NN=Cc3ccccc3F)c2c1`, for which the Inhibition is 36%.

`COc1cc(Cc2cnc(N)nc2N)cc(OCCCCC2SC(=O)NC2=O)c1OC` (centres undefined) came in with an Inhibition of 0%.

Consider `O=C(Nc1cccc(OC2CCN(Cc3ccsc3)CC2)c1)c1ccc(C(F)(F)F)cc1.O=C(O)C(F)(F)F`, for which the Inhibition is 25%.

On to `COc1cccc(NC(=O)Nc2ccc(Nc3nc(C)cc(N(C)C)n3)cc2)c1`, for which the Inhibition turned out to be 14%.

Turning to `Cc1ccc(C(O)CNc2ccnc(Nc3cccc(-c4csc(C)n4)c3)n2)cc1` (centres undefined), the Inhibition was 17%.

In the case of `CCOc1cc(C(=O)Nc2ccc3nc(N4CCCCC4)cc(C)c3c2)cc(OCC)c1OCC`, the Inhibition is reported as 26%.

In turn, `O=C(NCc1cccc(Br)c1)c1ccc(CNC2CCN(Cc3ccccc3)CC2)cc1.O=C(O)C(F)(F)F` showed an Inhibition of 3%.

As for `CN(c1ccccc1C(=O)Nc1ccccc1Oc1ccccc1)S(=O)(=O)c1ccccc1`, the Inhibition worked out at 2%.

In the case of `Cc1sc2nc(CSc3ccccc3)nc(N3CCN(CC(=O)NC4CC4)CC3)c2c1C`, the Inhibition is given as 2%.

As to `NC(=O)c1cccc(C(=O)Nc2cccc(-c3ccc(-c4nc5cc(C(F)(F)F)ccc5[nH]4)cc3)c2)c1`, the Inhibition stood at 83%.

Compound `Cc1oc(-c2cccc(Oc3ccccc3)c2)nc1CN(Cc1cnn(C)c1)C(C)C` displayed an Inhibition of 22%.

`NS(=O)(=O)c1cccc(N/C=C2\C(=O)Nc3ccc(S(=O)(=O)Cc4c(Cl)cccc4Cl)cc32)c1` yielded an Inhibition of 1%.

For the compound `C(=N\Nc1nccc2sc(-c3cccnc3)cc12)/c1cccnc1`, the Inhibition was found to be 5%.

Turning to `COc1cc2c(c(Cl)c1OC)CCN(C(=O)C(F)(F)F)CC2c1ccccc1` (centres undefined), the Inhibition worked out at 7%.

The compound `C[C@H](CNc1ccnc(Nc2ccc3[nH]c(=O)[nH]c3c2)n1)c1ccccc1.O=CO` gave an Inhibition of 61%.

The compound `OC(CN1CCN(C2CCCCC2)CC1)Cn1c2ccccc2c2cc(Br)ccc21` (centres undefined) had an Inhibition of 14%.

Compound `Cc1[nH]c(C)c(-c2ccc(-c3ccc(C(F)F)cc3)nc2)c(=O)c1Cl` came in with an Inhibition of 0%.

As to `Cl.O=c1cc(NCCCNCc2ccc(Cl)c(Cl)c2)[nH]c2cc(Cl)ccc12`, the Inhibition is recorded as 1%.

In the case of `CCCCc1cc(NCc2ccncc2)nc(Nc2ccc(C)cc2)n1`, the Inhibition is 7%.

In the case of `CC1CCN(CC[C@H]2CCCN2S(=O)(=O)c2cccc(NC(=O)c3cc4ccccc4s3)c2)CC1`, the Inhibition was determined as 28%.

Take `CCOc1c(Cl)cc(Cl)cc1CNCCCNc1nc2ccccc2[nH]1.Cl`: the Inhibition was 18%.

Turning to `CCC(CC)CN1C(=O)C(C)(c2ccccc2)N=C1N.O=C(O)C(F)(F)F` (centres undefined), the Inhibition stood at 1%.

`O=C(/C=C/c1ccc(Cl)c(Cl)c1)NCCCCCN1CCC(CCNC(=O)/C=C/c2ccccc2F)CC1` yielded an Inhibition of 47%.

In turn, `CCN(CCCN1CCCC1)c1cc(C)nc(Nc2ccc(Cl)cc2)n1.O=C(O)C(=O)O` returned an Inhibition of 5%.

Compound `CN1CCN(CCCN(Cc2cccc(-c3ccc(CNCc4ccc5c(c4)OCO5)cc3)c2)C(=O)Nc2ccccc2)CC1.O=C(O)C(F)(F)F` had an Inhibition of 39%.

The compound `CN(C)CCNc1nccc(N2CCc3ncnc(Nc4ccc(OCc5cccc(F)c5)c(Cl)c4)c3C2)n1` had an Inhibition of 65%.

For the compound `O=C(Nc1cccc(C(F)(F)F)c1)Nc1cc(F)c(F)cc1Cl`, the Inhibition amounted to 0%.

Take `Cn1nc(-c2cccc(CNC3CCc4ccccc43)c2)c2cnc(NCCCN3CCCC3)nc21` (centres undefined): the Inhibition worked out at 29%.

The values are drawn from ChEMBL document CHEMBL1157539, “Thousands of chemical starting points for antimalarial lead identification” (Nature, 2010).
